# Assay results taken from PubChem BioAssay AID1159580 (chemical genetic matrix, 2015).
# Hit rate of the full screen: of about 5,500 compounds, about 2,000 (36%) were called active. Inconclusive results (about 18%) are left out. This is one part of the list. Unmarked numbers belong to inactive results. No stated cut-off is given here; in the data, active means normalized growth mostly below about 0.91 (no sharp cut-off); inconclusive means no clear call, values can overlap the other calls; inactive means mostly above about 0.92.
# Experiment: chemical genetic growth profiling, strain panel (AID 1159580);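 further: tested at 20 µM; growth read once vehicle control cultures reached saturation at 30 °C; 1 = growth at the plate median or of vehicle wells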
# Details: growth OD
structure (smiles),measurement,setting,value
CCC(=O)O[C@H]1CCC2C3CCc4cc(O)ccc4C3CC[C@@]21C (some centres undefined),normalized growth,"S. cerevisiae deletion strains, locus YJL187C, strain SWE1, stronger effect = lower value",0.995
same,normalized growth,"S. cerevisiae deletion strains, locus YJR043C, strain POL32, stronger effect = lower value",0.974
same,normalized growth,"S. cerevisiae deletion strains, locus YJR066W, strain TOR1, stronger effect = lower value",0.728 (active)
same,normalized growth,"S. cerevisiae deletion strains, locus YJR075W, strain HOC1, stronger effect = lower value",0.948
same,normalized growth,"S. cerevisiae deletion strains, locus YKL009W, strain mrt4, stronger effect = lower value",0.986
same,normalized growth,"S. cerevisiae deletion strains, locus YKL068W, stronger effect = lower value",1
same,normalized growth,"S. cerevisiae deletion strains, locus YKL085W, strain MDH1 (second series), stronger effect = lower value",0.936
same,normalized growth,"S. cerevisiae deletion strains, locus YKL085W, strain MDH1, stronger effect = lower value",0.936
same,normalized growth,"S. cerevisiae deletion strains, locus YKL160W, strain elf1, stronger effect = lower value",0.984
same,normalized growth,"S. cerevisiae deletion strains, locus YKL190W, strain CNB1, stronger effect = lower value",1
same,normalized growth,"S. cerevisiae deletion strains, locus YKR001C, strain vps1, stronger effect = lower value",0.927
same,normalized growth,"S. cerevisiae deletion strains, locus YKR026C, strain gcn3, stronger effect = lower value",0.971
same,normalized growth,"S. cerevisiae deletion strains, locus YKR091W, strain srl3, stronger effect = lower value",0.964
same,normalized growth,"S. cerevisiae deletion strains, locus YLL001W, strain dnm1, stronger effect = lower value",0.997
same,normalized growth,"S. cerevisiae deletion strains, locus YLL026W, stronger effect = lower value",1
same,normalized growth,"S. cerevisiae deletion strains, locus YLL041C, strain sdh2, stronger effect = lower value",1.01
same,normalized growth,"S. cerevisiae deletion strains, locus YLR027C, strain aat2, stronger effect = lower value",0.966
same,normalized growth,"S. cerevisiae deletion strains, locus YLR039C, strain RIC1, stronger effect = lower value",0.771
same,normalized growth,"S. cerevisiae deletion strains, locus YLR058C, strain SHM2, stronger effect = lower value",0.871 (active)
same,normalized growth,"S. cerevisiae deletion strains, locus YLR102C, strain apc9, stronger effect = lower value",1
same,normalized growth,"S. cerevisiae deletion strains, locus YLR113W, strain HOG1, stronger effect = lower value",0.287 (active)
same,normalized growth,"S. cerevisiae deletion strains, locus YLR221C, strain rsa3, stronger effect = lower value",0.967
same,normalized growth,"S. cerevisiae deletion strains, locus YLR258W, strain gsy2, stronger effect = lower value",1
same,normalized growth,"S. cerevisiae deletion strains, locus YLR262C, strain YPT6 (second series), stronger effect = lower value",0.676 (active)
same,normalized growth,"S. cerevisiae deletion strains, locus YLR262C, strain YPT6, stronger effect = lower value",0.797
same,normalized growth,"S. cerevisiae deletion strains, locus YLR268W, strain sec22, stronger effect = lower value",0.991
same,normalized growth,"S. cerevisiae deletion strains, locus YLR320W, strain mms22, stronger effect = lower value",0.969
same,normalized growth,"S. cerevisiae deletion strains, locus YLR330W, strain CHS5, stronger effect = lower value",0.984
same,normalized growth,"S. cerevisiae deletion strains, locus YLR342W, strain FKS1 (second series), stronger effect = lower value",0.785 (active)
same,normalized growth,"S. cerevisiae deletion strains, locus YLR342W, strain FKS1, stronger effect = lower value",0.972
same,normalized growth,"S. cerevisiae deletion strains, locus YLR357W, strain rsc2, stronger effect = lower value",0.954
same,normalized growth,"S. cerevisiae deletion strains, locus YLR370C, strain arc18, stronger effect = lower value",0.975
same,normalized growth,"S. cerevisiae deletion strains, locus YLR371W, strain rom2, stronger effect = lower value",1
same,normalized growth,"S. cerevisiae deletion strains, locus YLR384C, strain iki3, stronger effect = lower value",0.994
same,normalized growth,"S. cerevisiae deletion strains, locus YLR418C, strain cdc73, stronger effect = lower value",0.937
same,normalized growth,"S. cerevisiae deletion strains, locus YML016C, strain PPZ1, stronger effect = lower value",0.997
same,normalized growth,"S. cerevisiae deletion strains, locus YML032C, strain rad52, stronger effect = lower value",0.985
same,normalized growth,"S. cerevisiae deletion strains, locus YML120C, strain ndi1, stronger effect = lower value",0.881 (active)
same,normalized growth,"S. cerevisiae deletion strains, locus YML124C, strain tub3, stronger effect = lower value",1
same,normalized growth,"S. cerevisiae deletion strains, locus YMR058W, strain fet3, stronger effect = lower value",0.977
same,normalized growth,"S. cerevisiae deletion strains, locus YMR078C, strain ctf18, stronger effect = lower value",1.02
same,normalized growth,"S. cerevisiae deletion strains, locus YMR125W, strain sto1, stronger effect = lower value",0.982
same,normalized growth,"S. cerevisiae deletion strains, locus YMR129W, stronger effect = lower value",0.979
same,normalized growth,"S. cerevisiae deletion strains, locus YMR205C, strain PFK2, stronger effect = lower value",0.929
same,normalized growth,"S. cerevisiae deletion strains, locus YMR223W, strain ubp8, stronger effect = lower value",0.956
same,normalized growth,"S. cerevisiae deletion strains, locus YMR231W, strain pep5, stronger effect = lower value",1.01
same,normalized growth,"S. cerevisiae deletion strains, locus YMR307W, strain GAS1, stronger effect = lower value",0.766
same,normalized growth,"S. cerevisiae deletion strains, locus YNL067W, strain RPL9B, stronger effect = lower value",0.974
same,normalized growth,"S. cerevisiae deletion strains, locus YNL071W, strain lat1, stronger effect = lower value",0.969
same,normalized growth,"S. cerevisiae deletion strains, locus YNL183C, strain NPR1, stronger effect = lower value",0.755 (active)
same,normalized growth,"S. cerevisiae deletion strains, locus YNL209W, strain ssb2, stronger effect = lower value",0.984
same,normalized growth,"S. cerevisiae deletion strains, locus YNL233W, strain BNI4, stronger effect = lower value",0.784 (active)
same,normalized growth,"S. cerevisiae deletion strains, locus YNL248C, strain rpa49, stronger effect = lower value",0.991
same,normalized growth,"S. cerevisiae deletion strains, locus YNL250W, strain rad50, stronger effect = lower value",0.998
same,normalized growth,"S. cerevisiae deletion strains, locus YNL271C, strain bni1, stronger effect = lower value",1.01
same,normalized growth,"S. cerevisiae deletion strains, locus YNL298W, strain CLA4, stronger effect = lower value",0.999
same,normalized growth,"S. cerevisiae deletion strains, locus YNL307C, strain MCK1, stronger effect = lower value",0.935
same,normalized growth,"S. cerevisiae deletion strains, locus YNL322C, strain KRE1 (second series), stronger effect = lower value",0.977
same,normalized growth,"S. cerevisiae deletion strains, locus YNR049C, strain mso1, stronger effect = lower value",0.986
same,normalized growth,"S. cerevisiae deletion strains, locus YNR052C, strain pop2, stronger effect = lower value",1
same,normalized growth,"S. cerevisiae deletion strains, locus YOL006C, strain TOP1, stronger effect = lower value",0.958
same,normalized growth,"S. cerevisiae deletion strains, locus YOL012C, strain htz1",1.25
same,normalized growth,"S. cerevisiae deletion strains, locus YOL147C, strain pex11, stronger effect = lower value",1
same,normalized growth,"S. cerevisiae deletion strains, locus YOR001W, strain rrp6, stronger effect = lower value",0.98
same,normalized growth,"S. cerevisiae deletion strains, locus YOR061W, strain CKA2, stronger effect = lower value",0.935
same,normalized growth,"S. cerevisiae deletion strains, locus YOR069W, strain VPS5, stronger effect = lower value",0.996
same,normalized growth,"S. cerevisiae deletion strains, locus YOR070C, strain gyp1, stronger effect = lower value",1
same,normalized growth,"S. cerevisiae deletion strains, locus YOR080W, strain dia2, stronger effect = lower value",0.979
same,normalized growth,"S. cerevisiae deletion strains, locus YOR083W, strain WHI5, stronger effect = lower value",0.976
same,normalized growth,"S. cerevisiae deletion strains, locus YOR106W, strain vam3, stronger effect = lower value",0.978
same,normalized growth,"S. cerevisiae deletion strains, locus YOR136W, strain idh2, stronger effect = lower value",1.02
same,normalized growth,"S. cerevisiae deletion strains, locus YOR144C, strain elg1, stronger effect = lower value",1.01
same,normalized growth,"S. cerevisiae deletion strains, locus YOR184W, strain ser1, stronger effect = lower value",0.96
same,normalized growth,"S. cerevisiae deletion strains, locus YOR231W, strain MKK1, stronger effect = lower value",0.483 (active)
same,normalized growth,"S. cerevisiae deletion strains, locus YOR265W, strain rbl2, stronger effect = lower value",0.994
same,normalized growth,"S. cerevisiae deletion strains, locus YOR270C, strain vph1, stronger effect = lower value",0.911
same,normalized growth,"S. cerevisiae deletion strains, locus YOR290C, strain snf2, stronger effect = lower value",0.939
same,normalized growth,"S. cerevisiae deletion strains, locus YOR316C, strain cot1, stronger effect = lower value",1.01
same,normalized growth,"S. cerevisiae deletion strains, locus YPL051W, strain arl3, stronger effect = lower value",1
same,normalized growth,"S. cerevisiae deletion strains, locus YPL078C, strain atp4, stronger effect = lower value",0.992
same,normalized growth,"S. cerevisiae deletion strains, locus YPL106C, strain sse1, stronger effect = lower value",0.839 (active)
same,normalized growth,"S. cerevisiae deletion strains, locus YPL240C, strain hsp82, stronger effect = lower value",1
same,normalized growth,"S. cerevisiae deletion strains, locus YPL256C, strain CLN2, stronger effect = lower value",0.643 (active)
same,normalized growth,"S. cerevisiae deletion strains, locus YPR119W, strain clb2, stronger effect = lower value",0.995
same,normalized growth,"S. cerevisiae deletion strains, locus YPR141C, strain kar3, stronger effect = lower value",1.02
same,normalized growth,"S. cerevisiae deletion strains, locus YPR163C, strain tif3, stronger effect = lower value",1.02
same,normalized growth,"S. cerevisiae deletion strains, locus YPR167C, strain met16, stronger effect = lower value",1.01
same,normalized growth,"S. cerevisiae deletion strains, strain wtn01, stronger effect = lower value",1
same,normalized growth,"S. cerevisiae strains, strain wild type, stronger effect = lower value",0.884 (active)
